Results published in ChEMBL document CHEMBL3433997, “St. Jude Leishmania screening dataset” (2016).
Where “and” joins values, the source holds several entries; their conditions need not be identical. Equal values may be shown once.

Key:
Format in all cases: functional
[1] = target: Solute carrier family 2, facilitated glucose transporter member 1 (Homo sapiens) (UniProt P11166); experiment: ST_JUDE_LEISH: Cytotoxicity at 2uM final concentration against transgenic Leishmania Mexicana promastigotes LmGLUT1 that are glucose transport deficient and complemented with the human glucose transporter GLUT1. Activity is measured by DNA content using SYBR green in vitro
Sequence of Solute carrier family 2, facilitated glucose transporter member 1 (Homo sapiens) (P11166 whole entry): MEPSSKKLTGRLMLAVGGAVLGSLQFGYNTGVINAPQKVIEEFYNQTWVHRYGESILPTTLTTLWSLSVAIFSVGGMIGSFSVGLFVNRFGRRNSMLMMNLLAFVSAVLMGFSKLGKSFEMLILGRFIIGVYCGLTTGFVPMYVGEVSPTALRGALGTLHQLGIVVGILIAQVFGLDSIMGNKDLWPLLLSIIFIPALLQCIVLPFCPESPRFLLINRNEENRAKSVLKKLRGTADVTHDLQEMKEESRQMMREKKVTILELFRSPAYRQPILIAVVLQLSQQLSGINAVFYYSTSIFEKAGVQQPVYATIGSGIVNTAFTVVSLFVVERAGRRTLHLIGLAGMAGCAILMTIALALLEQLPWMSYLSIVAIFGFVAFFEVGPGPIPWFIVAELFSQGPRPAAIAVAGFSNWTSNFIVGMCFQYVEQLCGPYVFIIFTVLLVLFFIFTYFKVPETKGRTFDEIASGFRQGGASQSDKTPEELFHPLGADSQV

[2] = target: Hexose transporter 1 (Plasmodium falciparum) (UniProt O97467); experiment: ST_JUDE_LEISH: Cytotoxicity at 2uM final concentration against transgenic Leishmania Mexicana promastigotes LmPfHT that are glucose transport deficient and complemented with the Plasmodium falciparum hexose transporter. Activity is measured by DNA content using SYBR green in vitro
[3] = target: Glucose transporter (Leishmania mexicana) (UniProt O61059); experiment: ST_JUDE_LEISH: Cytotoxicity at 2uM final concentration against transgenic Leishmania Mexicana promastigotes LmGT2 that are glucose transport deficient and complemented with the L. Mexicana glucose transporter 2. Activity is measured by DNA content using SYBR green in vitro

For `COc1ccc(CCNCc2ccc3nc(N)c(C)cc3c2)cc1`, the inhibition [1] was 0.92%, the inhibition [2] was 2.14% and the inhibition [3] was 3.68%.
`CC(NC(C)(C)C)C(O)c1ccc(Cl)c(C(F)(F)F)c1` (centres undefined) gave an inhibition [1] of 1.86%, an inhibition [2] of 0.38% and an inhibition [3] of 1.11%.
For `C/C=C1\CN2CC[C@H]1C[C@@H]2[C@@H](O)c1ccnc2ccc(O)cc12`, the inhibition [1] was 2.02%, the inhibition [2] was 1.55% and the inhibition [3] was 2.5%.
`Oc1ccc(CN2CCN(CCOC(c3ccccc3)c3ccc(Cl)cc3)CC2)cc1Cl` (centres undefined) showed an inhibition [1] of 5.8%, an inhibition [2] of 1.85% and an inhibition [3] of -3.12%.
`CC(C)CNCc1ccc(-c2cccc(CN(C(=O)CCC3CCCC3)C3CCN(Cc4ccccc4)CC3)c2)cc1` gave an inhibition [1] of 16.4%, an inhibition [2] of 12.3% and an inhibition [3] of 10.7%.
With `Cc1cccc(C(=O)Nc2ccnc(N(C)C3CCN(CC(C)C)CC3)c2)c1` the inhibition [1] was -0.27%, the inhibition [2] was 0.85% and the inhibition [3] was 0%.
With `CCCc1cc(O)c2c3c(c(=O)oc2c1)CN(C)CC3` the inhibition [1] was 0.29%, the inhibition [2] was 0.97% and the inhibition [3] was 1.39%.
In the case of `COc1ccc(F)cc1-c1csc(N(c2ccc(F)cc2)C2CCNCC2)n1`, the inhibition [1] is reported as 1.56%, the inhibition [2] is reported as 0.21% and the inhibition [3] is reported as 0.05%.
With `CC(C)(C)c1cc(/C=C/C(=O)NC2CCC(CN3CCC(c4c[nH]c5ccccc45)CC3)CC2)cc(C(C)(C)C)c1O` (centres undefined) the inhibition [1] was 2.87% and 2.94%, the inhibition [2] was 0.49% and 5.11% and the inhibition [3] was -0.51% and 1.19%.
Molecule `COc1ccc(N(c2nc(-c3cc(Cl)ccc3Cl)cs2)C2CCNCC2)cc1` has an inhibition [1] of 0.66%, an inhibition [2] of -0.12% and an inhibition [3] of 1.62%.
Molecule `COc1ccc(CCNCc2ccc3c(C)cc(N)nc3c2)cc1` has an inhibition [1] of 0.82%, an inhibition [2] of 2.73% and an inhibition [3] of 2.71%.
For `COc1cccc(C(=O)C2CC2CN2CC=C(c3c(C)[nH]c4ccccc34)CC2)c1` (centres undefined), the inhibition [1] was 1.94%, the inhibition [2] was -3.97% and the inhibition [3] was 4.19%.
In the case of `OC(CNCc1ccccc1OC(F)F)c1cccc(C(F)(F)F)c1` (centres undefined), the inhibition [1] is reported as 1.52%, the inhibition [2] is reported as 1.17% and the inhibition [3] is reported as 1.62%.
Molecule `CN(C)c1cccc(CN2CC=C(c3c[nH]c4ccc(Cl)cc34)CC2)c1` has an inhibition [1] of 8.22%, an inhibition [2] of 6.95% and an inhibition [3] of 4.91%.
Work on `CC(C)N(C)C(=O)n1cnc(S(=O)(=O)C2CC3CCC2C3)n1` (centres undefined) yielded an inhibition [1] of 2.26%, an inhibition [2] of 1.45% and an inhibition [3] of -0.84%.
In the case of `Cc1ccc2c(C3=CCN(CCCCC4(C)C(=O)Nc5c(F)cccc54)CC3)c(C)[nH]c2c1` (centres undefined), the inhibition [1] is reported as 2.71%, the inhibition [2] is reported as 1.48% and the inhibition [3] is reported as 1.63%.
For `CC(=O)Nc1ccc(OCCN(CC(F)(F)F)c2ccc(C#N)cc2C(F)(F)F)cc1`, the inhibition [1] was 2.13%, the inhibition [2] was 2.71% and the inhibition [3] was 0.98%.
`Cc1c(C(=O)NC2CCC(CN3CCC(c4c[nH]c5ccccc45)CC3)CC2)cnn1-c1c(Cl)cc(Cl)cc1Cl` (centres undefined) was tested, and the inhibition [1] was 1.64%, the inhibition [2] was 1.93% and the inhibition [3] was -1.52%.
Molecule `CCC1(C)CC(CCNCc2ccccc2O)(c2ccc(F)cc2)CCO1` (centres undefined) has an inhibition [1] of 0.23%, an inhibition [2] of 1.85% and an inhibition [3] of -0.21%.
For `Cc1c(C(=O)N[C@@H](C)c2ccccc2)c2cc(O)c(Br)cc2n1C1CCCCC1`, the inhibition [1] was 2.84%, the inhibition [2] was 2.43% and the inhibition [3] was 3.33%.
For `O=C(NC1CCC(CN2CCC(c3c[nH]c4ccccc34)CC2)CC1)c1csc(-c2cccc(Cl)c2Cl)n1` (centres undefined), the inhibition [1] was 5.32%, the inhibition [2] was 4.16% and the inhibition [3] was 2.71%.
Work on `CC(Cc1ccc(S(=O)(=O)N(C(C)C)C(C)C)cc1)NCC(O)c1cccc(C(F)(F)F)c1` (centres undefined) yielded an inhibition [1] of -0.77%, an inhibition [2] of 2.53% and an inhibition [3] of 1.68%.
`C=C[C@H]1CN2CC[C@H]1C[C@H]2[C@H](O)c1cc(-c2ccc(Cl)cc2)nc2ccc(OC)cc12` gave an inhibition [1] of 1.16%, an inhibition [2] of 1.72% and an inhibition [3] of 1.31%.
`Cc1nc(N)nc(N)c1-c1cccc(Cl)c1` showed an inhibition [1] of 3.73%, an inhibition [2] of 4.7% and an inhibition [3] of 1.38%.
With `COc1ccc(C=CC(=O)NC2CCC(CN3CCC(c4c[nH]c5ccccc45)CC3)CC2)cc1` (centres undefined) the inhibition [1] was 3.28% and -0.32%, the inhibition [2] was 1.24% and -0.89% and the inhibition [3] was -5.37% and -4.75%.
`COCCNCc1cccc(-c2cccc(CN(C(=O)Nc3ccccc3)C3CCN(Cc4ccccc4)CC3)c2)c1` showed an inhibition [1] of 3.2%, an inhibition [2] of 2.07% and an inhibition [3] of 1.33%.
For `O=C(C=Cc1ccc(F)c(Br)c1)NC1CCC(CN2CCC(c3c[nH]c4ccccc34)CC2)CC1` (centres undefined), the inhibition [1] was 0.26% and 5.78%, the inhibition [2] was -0.2% and 4.24% and the inhibition [3] was -1.48% and 3.84%.
In the case of `O=C(/C=C/c1ccc(Cl)c(Cl)c1)N1CCC(CN2CCC(c3c(Br)[nH]c4ccccc34)CC2)CC1`, the inhibition [1] is reported as 2.44%, the inhibition [2] is reported as 0.45% and the inhibition [3] is reported as 0.55%.
With `CC[C@H]1CN2CC[C@H]1C[C@H]2[C@H](O)c1cc(-c2cccc(C)c2)nc2ccc(OC)cc12` the inhibition [1] was 3.99%, the inhibition [2] was 2.64% and the inhibition [3] was 4.03%.
`C#CCOc1ccc(CC(C)NCC(O)c2cccc(C(F)(F)F)c2)cc1` (centres undefined) was tested, and the inhibition [1] was 0.24%, the inhibition [2] was 0.36% and the inhibition [3] was 0.98%.
`O=C(NC1CCC(CN2CCC(c3c[nH]c4ccccc34)CC2)CC1)c1cc(-c2ccccc2Cl)oc1C(F)(F)F` (centres undefined) gave an inhibition [1] of 0.8%, an inhibition [2] of 1.05% and an inhibition [3] of 0.55%.
In the case of `O=C(Nc1ccc(Cl)c(Cl)c1)N1CCC(CN2CCC(c3c[nH]c4ccccc34)CC2)CC1`, the inhibition [1] is reported as 6.13%, the inhibition [2] is reported as 5.01% and the inhibition [3] is reported as 4.11%.
`CN1CC[C@H](N(Cc2ccccc2F)c2ccc(C#N)c(Cl)c2)C1` was tested, and the inhibition [1] was 2.58%, the inhibition [2] was 3.02% and the inhibition [3] was 4.63%.
